Records with an inconclusive call do not appear. Entries that show only a call come without a potency. Active and inactive are the calls of the source. Unless noted, calls come from the whole dose curve; as a rule, active = well fitted curve in the direction sought with a large enough effect; inconclusive = small, poorly fitted or top-dose-only effect, or another doubt; inactive = no such curve, though single readings can be large; an effect the other way counts as inactive or inconclusive.
How the values were obtained:
[1] = biological target: D(1A) dopamine receptor (Homo sapiens) (UniProt P21728); assay: HTS Assay for Allosteric Agonists of the Human D1 Dopamine Receptor: Primary Screen for Potentiators (AID 488982)
How it was run: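 Tetracycline-induced HEK293 Trex D1 cells with forced coupling to calcium, loaded with no-wash calcium dye; kinetic fluorescence read 180 s after compound addition for agonism, then a further 180 s after an EC20 dopamine challenge for potentiation.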

[2] = biological target: D(1A) dopamine receptor (Homo sapiens) (UniProt P21728); assay: HTS Assay for Allosteric Agonists of the Human D1 Dopamine Receptor: Primary Screen for Antagonists (AID 488983);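 note: calcium flux response to an EC80 dopamine challenge measured with no-wash dye; nearly all actives have a fitted effect of over 65% in size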; note: potency is the fitted concentration of half-maximal effect
How it was run: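 Kinetic fluorescence at 1 cycle/sec tracked intracellular calcium in force-coupled, tetracycline-inducible HEK293 T-REx D1 cells. Loss of response to an EC80 dopamine dose, given 180 s after compound, marked antagonists.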

[3] = Validation screen for small molecules that induce genotoxicity in human embryonic kidney (HEK293T) cells expressing luciferase-tagged ELG1 (AID 493106); note: potency is the fitted concentration of half-maximal effect
How it was run: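 Cells were dispensed at 2,000 per well, then 23 nL compound or DMSO was pinned in. After 16 hr at 37 °C and 5% CO2, ONE-Glo reagent was added. Luciferase activity was measured following 30 min at room temperature.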

[4] = biological target: Thyrotropin-releasing hormone receptor (Homo sapiens) (UniProt P34981); assay: qHTS for Small Molecule Agonists and Allosteric Enhancers of Human TRH Receptor: Validation Screen for Agonists (AID 493127;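 active = calcium activation more than 3 SD above the typical response in the agonist read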;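 note: intracellular calcium rise by fluo-8 fluorescence before TRH EC20 addition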); conditions: TRH receptor agonist cell assay; at 2 µM; stronger effect = higher value
How it was run: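 Compounds are added by online pintool to dye-loaded TRHR cells while fluorescence is recorded every second. A rise in calcium signal during the agonist read marks activation; a later 10 nM TRH addition (EC20) serves the separate enhancer mode.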

[5] = qHTS for Inhibitors of Cell Surface uPA Generation: Validation Assay (AID 493164);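 note: RAW 264.7 macrophage cells exposed to compound for 18 h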
How it was run: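 ATP-Lite luminescence read-out: ATP remains high when uPA activity-dependent LF translocation into the cytoplasm is blocked. RAW 264.7 cells, 18 h compound exposure at 37 C; 7-point titration, 2.45 nM to 38.3 uM final.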

[6] = biological target: Galactokinase (Homo sapiens) (UniProt P51570); assay: qHTS Validation Assay for Inhibitors of Human Galactokinase (GALK) (AID 493189)
How it was run: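 GALK (5 nM) with 35 uM ATP and 100 uM galactose in HEPES pH 8.0 with MgCl2, NaCl, DTT and BSA. Reaction ran 1 h at room temperature. Residual ATP read by Kinase-Glo Plus luminescence.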

[7] = biological target: ATPase family AAA domain-containing protein 5 (Homo sapiens) (UniProt Q96QE3); assay: Validation screen for small molecules that inhibit ELG1-dependent DNA repair in human embryonic kidney (HEK293T) cells expressing luciferase-tagged ELG1 (AID 493107); note: nearly all actives have a fitted effect of over 70% in size; note: potency is the fitted concentration of half-maximal effect
How it was run: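 Cells are dispensed in 1536-well format, then 5-fluorouridine and compound are pinned in. After a 16 hr incubation at 37 °C and 5% CO2, ONE-Glo is added and luciferase measured on a CCD imager.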

[8] = Nrf2 qHTS screen for inhibitors: Validation (AID 493153; active = well fitted inhibition curve with a large enough effect in the main read-out, with a control signal flat, not every such curve was filed as active); conditions: Potency: luciferase luminescence; viability change: measured here: cytotoxicity max response
How it was run: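 A549 ARE_Fluc, 5% FBS OPTI-MEM; cpd titration, 18-24 h, 37°C/5% CO2. Read 1: CellTiter-Fluor (Ex 405/Em 525), cytotox. Read 2: luciferase lum, Nrf2 activity.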

Thyrotropin-releasing hormone receptor (Homo sapiens), sequence (P34981 whole entry, looked up): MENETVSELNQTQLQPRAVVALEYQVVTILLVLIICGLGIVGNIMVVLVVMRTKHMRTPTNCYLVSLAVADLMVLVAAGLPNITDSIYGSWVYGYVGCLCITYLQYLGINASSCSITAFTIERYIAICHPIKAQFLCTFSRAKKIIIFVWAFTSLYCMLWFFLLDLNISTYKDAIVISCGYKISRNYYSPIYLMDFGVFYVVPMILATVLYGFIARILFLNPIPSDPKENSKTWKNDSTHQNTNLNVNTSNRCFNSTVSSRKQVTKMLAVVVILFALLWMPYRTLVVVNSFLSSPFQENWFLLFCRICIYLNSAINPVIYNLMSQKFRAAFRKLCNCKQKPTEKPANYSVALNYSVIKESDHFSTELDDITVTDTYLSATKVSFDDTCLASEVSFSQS
D(1A) dopamine receptor (Homo sapiens), sequence (P21728 whole entry, looked up): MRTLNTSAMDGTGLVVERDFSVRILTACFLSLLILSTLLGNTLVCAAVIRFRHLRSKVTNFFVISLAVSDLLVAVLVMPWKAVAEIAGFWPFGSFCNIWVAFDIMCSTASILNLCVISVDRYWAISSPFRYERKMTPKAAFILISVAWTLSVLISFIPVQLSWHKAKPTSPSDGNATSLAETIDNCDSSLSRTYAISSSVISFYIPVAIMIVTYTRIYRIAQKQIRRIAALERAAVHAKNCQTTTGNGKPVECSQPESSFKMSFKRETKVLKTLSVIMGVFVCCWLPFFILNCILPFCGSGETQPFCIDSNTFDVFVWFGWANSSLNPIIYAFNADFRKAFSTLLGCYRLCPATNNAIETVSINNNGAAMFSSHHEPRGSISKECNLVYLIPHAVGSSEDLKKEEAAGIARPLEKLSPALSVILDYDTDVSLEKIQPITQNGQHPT
ATPase family AAA domain-containing protein 5 (Homo sapiens), sequence (Q96QE3 whole entry, looked up, the tested form may be a part): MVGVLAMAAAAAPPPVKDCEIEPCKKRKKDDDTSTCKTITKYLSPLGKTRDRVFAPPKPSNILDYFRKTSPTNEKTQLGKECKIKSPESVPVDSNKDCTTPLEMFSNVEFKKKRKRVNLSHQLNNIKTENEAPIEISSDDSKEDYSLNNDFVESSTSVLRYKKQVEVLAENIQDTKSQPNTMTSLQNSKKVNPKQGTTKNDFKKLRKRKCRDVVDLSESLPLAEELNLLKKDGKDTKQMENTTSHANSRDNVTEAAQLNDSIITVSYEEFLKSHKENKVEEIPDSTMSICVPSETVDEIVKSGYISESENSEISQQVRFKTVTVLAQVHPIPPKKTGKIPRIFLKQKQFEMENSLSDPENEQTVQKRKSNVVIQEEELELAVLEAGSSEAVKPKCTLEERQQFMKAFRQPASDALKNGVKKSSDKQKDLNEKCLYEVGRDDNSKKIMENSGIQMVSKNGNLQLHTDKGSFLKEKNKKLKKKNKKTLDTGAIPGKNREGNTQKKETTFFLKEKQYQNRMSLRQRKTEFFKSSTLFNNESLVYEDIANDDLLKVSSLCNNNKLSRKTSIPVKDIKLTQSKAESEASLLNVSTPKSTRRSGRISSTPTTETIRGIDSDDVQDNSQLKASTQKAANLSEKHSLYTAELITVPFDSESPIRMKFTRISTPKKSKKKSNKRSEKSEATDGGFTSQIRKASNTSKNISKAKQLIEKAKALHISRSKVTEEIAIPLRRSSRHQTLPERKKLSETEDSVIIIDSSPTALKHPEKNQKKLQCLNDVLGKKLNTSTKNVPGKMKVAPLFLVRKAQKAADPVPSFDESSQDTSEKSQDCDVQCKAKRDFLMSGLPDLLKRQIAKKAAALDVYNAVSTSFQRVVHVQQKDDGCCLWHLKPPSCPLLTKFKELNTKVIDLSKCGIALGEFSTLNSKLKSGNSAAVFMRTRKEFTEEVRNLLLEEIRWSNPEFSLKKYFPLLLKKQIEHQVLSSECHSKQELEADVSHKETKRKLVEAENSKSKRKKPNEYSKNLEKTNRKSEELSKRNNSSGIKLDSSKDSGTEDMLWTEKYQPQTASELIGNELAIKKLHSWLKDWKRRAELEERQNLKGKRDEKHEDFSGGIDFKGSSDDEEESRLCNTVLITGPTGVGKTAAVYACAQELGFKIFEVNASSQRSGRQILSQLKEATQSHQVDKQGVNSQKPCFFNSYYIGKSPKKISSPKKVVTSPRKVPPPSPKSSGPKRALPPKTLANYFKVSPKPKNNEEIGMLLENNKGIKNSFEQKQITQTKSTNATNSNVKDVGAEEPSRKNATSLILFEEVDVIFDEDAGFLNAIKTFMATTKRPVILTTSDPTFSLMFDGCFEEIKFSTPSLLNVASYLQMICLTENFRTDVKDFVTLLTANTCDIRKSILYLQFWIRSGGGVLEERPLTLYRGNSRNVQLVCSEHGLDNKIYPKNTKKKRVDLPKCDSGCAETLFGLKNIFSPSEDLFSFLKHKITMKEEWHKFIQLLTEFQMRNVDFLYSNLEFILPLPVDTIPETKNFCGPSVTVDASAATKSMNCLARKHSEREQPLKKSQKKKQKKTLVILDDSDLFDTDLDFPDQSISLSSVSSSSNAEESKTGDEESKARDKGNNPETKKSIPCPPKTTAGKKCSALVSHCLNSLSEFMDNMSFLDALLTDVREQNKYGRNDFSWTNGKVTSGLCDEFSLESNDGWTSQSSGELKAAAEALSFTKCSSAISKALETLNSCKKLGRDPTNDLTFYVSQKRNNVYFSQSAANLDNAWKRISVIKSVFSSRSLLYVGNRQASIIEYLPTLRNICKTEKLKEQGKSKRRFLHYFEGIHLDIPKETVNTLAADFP
Galactokinase (Homo sapiens), sequence (P51570 whole entry, looked up): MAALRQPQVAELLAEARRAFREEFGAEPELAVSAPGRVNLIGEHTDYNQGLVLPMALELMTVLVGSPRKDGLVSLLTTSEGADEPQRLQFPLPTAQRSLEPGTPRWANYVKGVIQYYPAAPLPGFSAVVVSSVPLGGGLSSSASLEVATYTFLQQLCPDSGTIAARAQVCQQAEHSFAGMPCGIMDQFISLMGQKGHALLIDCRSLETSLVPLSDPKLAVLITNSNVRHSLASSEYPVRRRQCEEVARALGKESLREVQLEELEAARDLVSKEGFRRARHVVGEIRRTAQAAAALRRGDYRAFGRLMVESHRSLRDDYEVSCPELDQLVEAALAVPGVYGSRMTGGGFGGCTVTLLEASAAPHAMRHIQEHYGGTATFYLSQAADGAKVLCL

CC12C(=O)OC(=O)C1(C)C1CCC2O1 (stereo not drawn)
Potency [1]: inactive | Potency [2]: inactive | Potency [3]: 2.91 µM (active) | activation [4]: -0.25% (inactive) | outcome [5]: inactive | Potency [6]: inactive

CC1(C)CCC=[N+]1[O-]
Potency [1]: inactive | Potency [2]: inactive | Potency [3]: inactive | Potency [7]: inactive | Potency [8]: inactive | viability change [8]: -0.162% | outcome [5]: inactive | Potency [6]: inactive

NCCCCC(=O)O
Potency [1]: inactive | Potency [2]: inactive | Potency [3]: inactive | Potency [7]: inactive | Potency [8]: inactive | viability change [8]: 11.5% | outcome [5]: inactive | Potency [6]: inactive

C[C@@H](CN1CCC(Cc2ccccc2)CC1)[C@@H](O)c1ccc(O)cc1
Potency [1]: inactive | Potency [2]: 14.1 µM (active) | Potency [3]: inactive | Potency [7]: inactive | Potency [8]: inactive | viability change [8]: 8.45% | outcome [5]: inactive | Potency [6]: inactive

Cn1c(=O)c2[nH]c(-c3ccccc3)nc2n(C)c1=O
Potency [1]: inactive | Potency [2]: inactive | Potency [3]: inactive | Potency [7]: inactive | outcome [5]: inactive | Potency [6]: inactive

CCCCC/C=C\CC(O)/C=C/c1cccc(CC(O)CCCCO)n1 (stereo not drawn)
Potency [1]: inactive | Potency [2]: inactive | Potency [3]: inactive | activation [4]: -2.94% (inactive) | outcome [5]: inactive | Potency [6]: inactive

N#C/C(=C\c1ccc(-c2cc(Cl)ccc2Cl)o1)C(=O)Nc1cccc2ncccc12
Potency [1]: inactive | Potency [2]: inactive | Potency [3]: inactive | Potency [7]: 16.4 µM (active) | outcome [5]: inactive

O=C(O)c1cc(=O)c2c(Cl)cc(Cl)cc2[nH]1
Potency [1]: inactive | Potency [2]: inactive | Potency [3]: inactive | activation [4]: 1.56% (inactive) | Potency [8]: inactive | viability change [8]: -1.84% | outcome [5]: inactive | Potency [6]: inactive

O=C(c1ccc(Cl)cc1)N1CCN(c2ccc([N+](=O)[O-])c3ncccc23)CC1
Potency [1]: inactive | Potency [2]: inactive | Potency [3]: inactive | Potency [7]: 20.6 µM (active) | outcome [5]: inactive

N#C/C(=C\c1c[nH]c2ccccc12)C(=O)c1ccc(O)c(O)c1
Potency [1]: inactive | Potency [2]: inactive | Potency [3]: inactive | activation [4]: 0.438% (inactive) | Potency [8]: inactive | viability change [8]: -8.11% | outcome [5]: inactive | Potency [6]: inactive

CC(=O)SCC[N+](C)(C)C
Potency [1]: inactive | Potency [2]: inactive | Potency [3]: inactive | activation [4]: 0.875% (inactive) | Potency [8]: inactive | viability change [8]: -2.78% | outcome [5]: inactive | Potency [6]: inactive

C[N+](C)(CCCCCC[N+](C)(C)CCCN1C(=O)c2cccc3cccc(c23)C1=O)CCCN1C(=O)c2cccc3cccc(c23)C1=O
Potency [1]: inactive | Potency [2]: inactive | Potency [3]: inactive | activation [4]: -0.188% (inactive) | Potency [8]: inactive | viability change [8]: -2.29% | outcome [5]: inactive | Potency [6]: inactive

Cc1ccc(O)c(N=Nc2ccccc2)n1
Potency [1]: inactive | Potency [2]: inactive | Potency [3]: 2.59 µM (active) | Potency [8]: inactive | viability change [8]: 0.002% | outcome [5]: inactive

O=[N+]([O-])c1ccc(CSc2ncnc3c2ncn3[C@@H]2O[C@H](CO)[C@@H](O)[C@H]2O)cc1
Potency [1]: inactive | Potency [2]: inactive | Potency [3]: inactive | Potency [7]: 0.0206 µM (active) | outcome [5]: inactive

CCCN(CC1CC1)c1nc(C)nc(Nc2c(Cl)cc(Cl)cc2Cl)c1Cl
Potency [1]: inactive | Potency [2]: inactive | Potency [3]: inactive | Potency [7]: inactive | outcome [5]: inactive | Potency [6]: inactive

CN(C)c1nc(N)c(C(=O)N=C(N)N)nc1Cl
Potency [1]: inactive | Potency [2]: inactive | Potency [3]: inactive | activation [4]: 0.625% (inactive) | Potency [8]: inactive | viability change [8]: 1.27% | outcome [5]: inactive | Potency [6]: inactive

CCCCCCCCc1ccc(-c2ccc(C(=O)O)cc2)cc1
Potency [1]: inactive | Potency [2]: inactive | Potency [3]: inactive | Potency [7]: inactive | outcome [5]: inactive

O=C(Nc1ccccc1)c1cc([N+](=O)[O-])ccc1Cl
Potency [1]: inactive | Potency [2]: inactive | Potency [3]: inactive | activation [4]: 0.375% (inactive) | Potency [8]: inactive | viability change [8]: -4.87% | outcome [5]: inactive | Potency [6]: inactive

CN(C)c1ccc(/C=C2\C(=O)Nc3ccccc32)cc1
Potency [1]: inactive | Potency [2]: inactive | Potency [3]: 1.83 µM (active) | activation [4]: -8.75% (inactive) | outcome [5]: inactive | Potency [6]: inactive

O=C(O)[C@@H]1C[C@@H](C(=O)O)N1
Potency [1]: inactive | Potency [2]: inactive | Potency [3]: inactive | activation [4]: 1.06% (inactive) | Potency [8]: inactive | viability change [8]: 2.33% | outcome [5]: inactive | Potency [6]: inactive

S=C(S)OC1CC2CC1C1CCCC21 (stereo not drawn)
Potency [1]: inactive | Potency [2]: inactive | Potency [3]: inactive | activation [4]: 0.125% (inactive) | outcome [5]: inactive | Potency [6]: inactive

CC(C)NC[C@H](O)COc1cccc2[nH]ccc12
Potency [1]: inactive | Potency [2]: inactive | Potency [3]: inactive | activation [4]: 1.12% (inactive) | Potency [8]: inactive | viability change [8]: -1.79% | outcome [5]: inactive | Potency [6]: inactive

Oc1cc2c(cc1O)CN(C(=S)NCCc1ccc(Cl)cc1)CCC2
Potency [1]: inactive | Potency [2]: 2 µM (active) | Potency [3]: inactive | activation [4]: 2.62% (inactive) | Potency [8]: inactive | viability change [8]: -1.93% | outcome [5]: inactive | Potency [6]: inactive

COc1cccc(OC)c1OCCNCC1COc2ccccc2O1 (stereo not drawn)
Potency [1]: inactive | Potency [2]: 0.316 µM (active) | Potency [3]: inactive | activation [4]: -3.69% (inactive) | Potency [8]: inactive | viability change [8]: 4.98% | outcome [5]: inactive | Potency [6]: inactive

CCN1/C(=C/C(C)=O)Sc2ccc(OC)cc21
Potency [1]: inactive | Potency [2]: inactive | Potency [3]: inactive | activation [4]: -4.31% (inactive) | Potency [8]: inactive | viability change [8]: -5.53% | outcome [5]: inactive | Potency [6]: inactive

CCCn1c(=O)c2[nH]c(-c3ccc(OCC(=O)NCCN)cc3)nc2n(CCC)c1=O
Potency [1]: inactive | Potency [2]: inactive | Potency [3]: inactive | activation [4]: 0.688% (inactive) | Potency [8]: inactive | viability change [8]: 10.5% | outcome [5]: inactive | Potency [6]: inactive

CCCCCCCCCCCCCCCC(=O)OC(CC(=O)O)C[N+](C)(C)C (stereo not drawn)
Potency [1]: inactive | Potency [2]: 5.62 µM (active) | Potency [3]: inactive | activation [4]: 1.06% (inactive) | outcome [5]: inactive | Potency [6]: inactive

Fc1ccc(C(OCCCc2cnc[nH]2)c2ccc(F)cc2)cc1
Potency [1]: inactive | Potency [2]: inactive | Potency [3]: inactive | Potency [7]: inactive | Potency [8]: inactive | viability change [8]: 0.0521% | outcome [5]: inactive | Potency [6]: inactive

O=C1NC(O)=NC1(c1ccccc1)c1ccccc1
Potency [1]: inactive | Potency [2]: inactive | Potency [3]: inactive | activation [4]: 0.125% (inactive) | Potency [6]: inactive

CN(C)CCC(c1ccc(Cl)cc1)c1ccccn1 (stereo not drawn)
Potency [1]: inactive | Potency [2]: inactive | Potency [3]: inactive | activation [4]: 1.12% (inactive) | Potency [8]: inactive | viability change [8]: 7.36% | outcome [5]: inactive | Potency [6]: inactive

NCCSSCCN
Potency [1]: inactive | Potency [2]: inactive | Potency [3]: inactive | activation [4]: -0.375% (inactive) | Potency [8]: inactive | viability change [8]: -6.08% | outcome [5]: inactive | Potency [6]: inactive

CCNC(=O)[C@H]1O[C@@H](n2cnc3c(N)nc(NCCc4ccc(CCC(=O)O)cc4)nc32)[C@H](O)[C@@H]1O
Potency [1]: inactive | Potency [2]: inactive | Potency [3]: inactive | Potency [8]: inactive | viability change [8]: 0.951% | outcome [5]: inactive
